hcDAF-12 act = H. contortus DAF-12 nuclear receptor activators, primary screen, cell-based, luminescence, HEK293, lit1-tk-luc reporter | HEK293 hcDAF-12 lit1-tk-luc reporter; 0% DMSO, 100% Δ7-dafachronic acid | 370,000 compounds, 1.4% hits | activation, % at 6.8 µM;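 active = activation above the mean of all tested compounds plus 3 SD, cut at about 5.5% in these data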
DAX1 inh-1 = DAX1 (NR0B1) inhibitors on StAR promoter, primary screen, cell-based, luminescence, SF-1 (NR5A1), full-length DAX-1 | HEK293T StAR-luciferase reporter, SF-1/DAX-1 repression relief | inhibition, % at 6.8 µM | 370,000 compounds, 1.1% hits | AID 652010, 2013;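 active = inhibition above the mean over all tested compounds plus 3 SD, cut at about 3.6% in these data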;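 note: higher inhibition means more luminescence from relief of DAX-1 repression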
hgDAF12 agonist = H. glycines DAF-12 receptor agonists, primary screen, cell-based, luminescence, HEK293, GAL4 fusion, UAS-luciferase | Nuclear hormone receptor DAF-12 (Heterodera glycines), GAL4 fusion | 370,000 compounds, 1.8% hits | activation, % at 6.8 µM | HEK293 GAL4-hgDAF12 UAS-luciferase reporter, agonist luminescence; normalized to butyrate control | AID 687014, 2013;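 active = activation above a cutoff set at the mean of all screened compounds plus 3 SD, cut at about 10% in these data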
ssDAF12 agonist = S. stercoralis DAF-12 nuclear receptor activators, primary screen, cell-based, luminescence, HEK293, GRIP1 co-expression, lit1-tk-luc; 370,000 compounds, 1% hits; Nuclear hormone receptor DAF-12 (Strongyloides stercoralis); HEK293 ssDAF-12/GRIP1 lit1-tk-luc reporter; % of 3 µM dafachronic acid response; activation, % at 6.8 µM;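 active = activation above the mean over all tested compounds plus 3 SD, cut at about 0.9% in these data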
DAX1 inh-2 = DAX1 (NR0B1) inhibitors, primary screen, cell-based, HEK293, Gal4-DAX1, luciferase luminescence; Nuclear receptor subfamily 0 group B member 1 (Homo sapiens), P51843; HEK293 Gal4-DAX1 luciferase reporter; inhibition, % at 6.75 µM; 340,000 compounds, 0.99% hits; AID 504766, 2011;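 active = inhibition above the mean over all tested compounds plus 3 SD, cut at about 4.2% in these data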;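 note: inhibition shows as a rise in luminescence from relieved DAX1 repression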
Target sequence (P51843 207-470 limits assumed): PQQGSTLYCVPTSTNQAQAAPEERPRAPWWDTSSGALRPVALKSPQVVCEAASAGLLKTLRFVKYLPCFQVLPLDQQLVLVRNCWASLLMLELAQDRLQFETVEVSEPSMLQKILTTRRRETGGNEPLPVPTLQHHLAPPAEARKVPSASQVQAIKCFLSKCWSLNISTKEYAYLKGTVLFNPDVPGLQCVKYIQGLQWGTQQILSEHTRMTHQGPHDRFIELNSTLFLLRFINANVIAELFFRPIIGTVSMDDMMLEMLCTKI
Numbers stand for hits; – = inactive; · = no result given. The list is not random: actives were taken first. Their share in the collection is about 4.1%.

SMILES	hcDAF-12 act	DAX1 inh-1	hgDAF12 agonist	ssDAF12 agonist	DAX1 inh-2
Cc1cc(/C(N)=N/OC(=O)c2ccc(Cl)cc2)no1	–	–	11	–	·
O=S1(=O)c2c(cccc2N2CCC[C@H]2CO)OCCCN1C1CC1	–	–	–	–	·
CC(C)c1ccc(NC(=O)C2CCCN(S(=O)(=O)c3cnc[nH]3)C2)cc1 (stereo not drawn)	–	–	–	–	5.5
CCc1cccc(NC(=O)Cn2ncn3c(cc4ccccc43)c2=O)c1	6.4	–	–	–	–
O=C(Nc1nccs1)c1ccc2c(c1)OCO2	–	–	11	–	–
COc1ccc(Cc2nnc(Cl)c3ccccc23)cc1OC	–	–	–	–	–
O=C(/C=C/c1ccc(Cl)cc1)NC1CC2CCC1C2 (stereo not drawn)	–	–	11.4	–	–
COCCCNC(=O)CNC(=S)N(Cc1ccc(F)cc1)C1CCCCC1	–	–	–	1.2	–
Cn1c(CNc2ccccc2F)nc2ccccc21	–	·	11	–	·
Clc1cccc(Cc2c(-c3cccc(Br)c3)nc3ccc(Cl)cn23)c1	–	–	–	–	·
O=S1(=O)CC(N2CCCC2)CN1C1CCCCC1 (stereo not drawn)	–	4.3	–	–	·
Cc1ccc(-c2ccc(/C=N/O)o2)cc1[N+](=O)[O-]	–	–	12.6	–	–
CCOC(=O)N1CCC(N2C(=O)c3ccccc3C2Nc2ccc3c(C)cc(=O)oc3c2)CC1 (stereo not drawn)	–	–	–	–	5.4
c1ccc(COc2ccc(OCCN3CCCC3)cc2)cc1	–	–	–	–	–
COCCNC(=O)CN(Cc1ccc(F)cc1)C(=O)CCC(=O)Nc1nccs1	–	–	–	–	4.2
COc1ccc(-c2cc(C(=O)N3CCCCCC3)no2)cc1OC	–	–	10	–	–
O=C(NCc1ccc(Cl)cc1)c1ccc(CSc2nc3ccncc3[nH]2)cc1	–	–	–	–	–
CCCCCCCCN1C(=O)[C@@H](CC(=O)NCc2ccccc2)C[C@@]2(C(=O)OC)C1=C[C@H](C(C)C)O[C@@H]2C1CC1	–	–	–	–	·
CCOC(=O)Nc1ccc2c(c1)[C@@]1(CC(=O)N(CC(C)C)C1c1ccccc1)C(=O)N2C (stereo partly drawn)	–	–	–	–	·
C=CCN(CC#CC(=C)C)Cc1ccccc1	–	–	–	–	·
COc1ccc(OC)c(C(=O)CSc2nnc(SCc3cccc4ccccc34)s2)c1	–	–	–	–	·
O=C(O/N=C1/CCCc2occc21)c1ccc(Cl)cc1Cl	–	–	–	–	6.8
COC(=O)c1ccccc1-n1c(C)nc(=O)c(-c2ccccc2)c1C	–	–	–	–	–
O=C(NC1CCS(=O)(=O)C1)c1cccc(S(=O)(=O)N2CCCC2)c1 (stereo not drawn)	–	–	–	–	–
COc1ccc(C(=O)Nc2nccs2)cc1	–	–	–	–	5.7
SMILES	hcDAF-12 act	DAX1 inh-1	hgDAF12 agonist	ssDAF12 agonist	DAX1 inh-2
CN(CC1CCOCC1)C(=O)CC1C(=O)NCCN1CC1CCCCC1 (stereo not drawn)	–	–	–	–	5.7
O=c1c(-c2ccc(Cl)cc2)c[nH]n1-c1ccccc1	–	–	–	–	–
CCN(CC)C(=O)C(=O)Nc1ccc(OCc2ccccc2)cc1	–	–	12.0	–	–
O=C(c1cc(-c2ccc(F)cc2)on1)N1CCCCCC1	–	–	12	–	–
CCc1nccn1CCC(=O)N1CCc2c([nH]c3ccccc23)C1CC(C)C (stereo not drawn)	5.6	–	–	–	–
C[C@H](CO)N1C[C@H](C)[C@H](CN(C)C(=O)Cc2ccncc2)Oc2ncc(Br)cc2C1=O	–	3.8	–	–	–
C=CCN(C(=O)[C@@H](CCCC)[C@@H](O)c1ccc2ccccc2c1)c1ccccc1	–	–	–	–	·
Cc1cc2c(SCC(=O)Nc3ccccc3O)ncnc2s1	–	–	–	–	–
O[C@@H]1CN(CC2CCCCC2)[C@@H](c2ccccc2)C[C@H]1n1cc(C2CC2)nn1	–	–	–	–	–
CCCn1c(SC(C)C(=O)NC2CCCC2)n[nH]c1=O (stereo not drawn)	–	–	–	–	–

Screening data as filed in PubChem.
